Compounds without any hit were thinned out: in the full panel of roughly 79,000, 15% have a hit. Calls of active or inactive are those of the source. Cut-off read from the data, not from the text of the source: active = growth inhibition above about 70%; inactive = the rest.
Experiments:
[1] = NCI Yeast Anticancer Drug Screen. Data for the rad50 strain (AID 155);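 note: 0% = growth of vehicle-only cultures of the same strain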; details: S. cerevisiae rad50 strain growth inhibition, hits give high values
Outline: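 Readout: growth inhibition relative to vehicle-treated cultures. Compound exposure was carried out in a genetically defined yeast strain deficient in DNA damage repair.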

[2] = NCI Yeast Anticancer Drug Screen. Data for the mec2-1 strain (AID 157); details: S. cerevisiae mec2-1 strain, hits give high values
Outline: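 Strain: mec2-1 (DNA repair/cell cycle alteration). Compound exposure, then growth measured; inhibition expressed relative to vehicle.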

[3] = NCI Yeast Anticancer Drug Screen. Data for the sgs1 mgt1 strain (AID 161);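 note: 0% = growth of cultures given vehicle only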; details: S. cerevisiae sgs1 mgt1 strain, hits give high values
Outline: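 Inhibition of yeast growth, normalised to vehicle-treated controls, is reported for a strain bearing genetic alterations in DNA damage repair.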

[4] = NCI Yeast Anticancer Drug Screen. Data for the cln2 rad14 strain (AID 165);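 note: 0% = growth equal to vehicle treated cultures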; details: S. cerevisiae cln2 rad14 strain, hits give high values
Outline: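 Compounds are applied to the cln2 rad14 yeast strain, and growth is then compared with that of vehicle-treated cultures to give inhibition.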

[5] = NCI Yeast Anticancer Drug Screen. Data for the bub3 strain (AID 167); details: S. cerevisiae bub3 mutant strain, hits give high values
Outline: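 Readout: yeast growth inhibition, expressed relative to vehicle-only wells. The test organism is a mutant strain from a panel with lesions in DNA repair or checkpoint genes.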

[6] = NCI Yeast Anticancer Drug Screen. Data for the mlh1 rad18 strain (AID 175); details: S. cerevisiae mlh1 rad18 strain growth inhibition, hits give high values
Outline: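 Read-out is yeast growth inhibition, calculated against vehicle-only controls. The compound was applied to a strain engineered with DNA damage repair alterations.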

[7] = at 5.0 µM (retest, dose inferred, filed as 0.5)
[8] = at 50.0 µM (retest, dose inferred, filed as 5.0)

Measured: growth inhibition

O=C1C=CC(=O)C2C3C=CC(CC3)C12 (stereo not given)
active: [3]; at 50.0 µM 70.1% | [4]; at 50.0 µM 78.2% | [5]; at 50.0 µM 92.5% | [6]; at 50.0 µM 84.6%
inactive: [1]; [7] 8% | [1]; [8] 29% | [1]; at 50.0 µM 47.1% | [2]; [7] 20% | [2]; [8] 36% | [2]; at 50.0 µM 43.6% | [3]; [7] 10% | [3]; [8] 36% | [4]; [7] 14% | [4]; [8] 43% | [5]; [7] 0% | [5]; [8] 23% | [6]; [7] 11% | [6]; [8] 39%

COc1cccc(C2CC(C)(O)Oc3cc4c(cc32)OCO4)c1 (stereo not given)
inactive: [1]; [7] 4% | [1]; [8] 36% | [1]; at 50.0 µM 33.8% | [2]; [7] 5% | [2]; [8] 16% | [2]; at 50.0 µM 50.7% | [3]; [7] -12% | [3]; [8] 9% | [3]; at 50.0 µM 29.4% | [4]; [7] 8% | [4]; [8] 44% | [4]; at 50.0 µM 54.6% | [5]; [7] 2% | [5]; [8] 57% | [5]; at 50.0 µM 46.4% | [6]; [7] -14% | [6]; [8] 38% | [6]; at 50.0 µM 53%

Cc1cc(C)c(O)c(Cc2cc(Cl)cc(Cc3cc(C)cc(C)c3O)c2O)c1
inactive: [1]; [7] 0% | [2]; [7] 1% | [3]; [7] 13% | [4]; [7] 6% | [5]; [7] -9% | [6]; [7] 15%
active: [1]; [8] 91% | [1]; at 50.0 µM 94% | [2]; [8] 93% | [2]; at 50.0 µM 92.5% | [3]; [8] 93% | [3]; at 50.0 µM 95.3% | [4]; [8] 91% | [4]; at 50.0 µM 95.2% | [5]; [8] 92% | [5]; at 50.0 µM 93.5% | [6]; [8] 92% | [6]; at 50.0 µM 91.4%

C/C=C/C1=C(Cl)C(=O)[C@@H](Cl)[C@@]1(O)C(=O)OC
active: [1]; [8] 97% | [1]; at 50.0 µM 87% | [2]; [8] 99% | [2]; at 50.0 µM 90.1% | [3]; [7] 78% | [3]; [8] 99% | [3]; at 50.0 µM 91% | [4]; [8] 97% | [4]; at 50.0 µM 79.2% | [5]; [8] 95% | [5]; at 50.0 µM 87.3% | [6]; [7] 85% | [6]; [8] 99% | [6]; at 50.0 µM 90.2%
inactive: [1]; [7] 48% | [2]; [7] 61% | [4]; [7] 21% | [5]; [7] 66%

Cc1ccc(OCC2CO2)c(Br)c1 (stereo not given)
active: [1]; at 50.0 µM 78.2% | [3]; [8] 71% | [6]; [8] 84%
inactive: [1]; [7] 11% | [1]; [8] 66% | [2]; [7] 1% | [2]; [8] 19% | [2]; at 50.0 µM 5.95% | [3]; [7] 15% | [3]; at 50.0 µM 49.6% | [4]; [7] 4% | [4]; [8] 15% | [4]; at 50.0 µM -44.6% | [5]; [7] -1% | [5]; [8] 1% | [5]; at 50.0 µM -13.2% | [6]; [7] 17% | [6]; at 50.0 µM 24.1%

CCOC(=O)/C=C\c1c(Cl)n(-c2ccccc2)c(=O)n(-c2ccccc2)c1=O
active: [1]; [8] 98% | [1]; at 50.0 µM 87.7% | [2]; [8] 99% | [2]; at 50.0 µM 90.5% | [3]; [8] 99% | [3]; at 50.0 µM 89.8% | [4]; [8] 99% | [4]; at 50.0 µM 90.3% | [5]; [8] 99% | [5]; at 50.0 µM 85.6% | [6]; [8] 98% | [6]; at 50.0 µM 92.3%
inactive: [1]; [7] 31% | [2]; [7] 24% | [3]; [7] 23% | [4]; [7] 26% | [5]; [7] 31% | [6]; [7] 27%

COC(=O)C(CBr)CBr
active: [1]; [8] 100% | [2]; [8] 99% | [3]; [8] 98% | [4]; [8] 99% | [5]; [8] 100% | [6]; [8] 99%
inactive: [1]; [7] 25% | [1]; at 50.0 µM -20.9% | [2]; [7] 34% | [2]; at 50.0 µM 9.55% | [3]; [7] 22% | [3]; at 50.0 µM -5.25% | [4]; [7] 21% | [4]; at 50.0 µM 10.7% | [5]; [7] 47% | [5]; at 50.0 µM 5.8% | [6]; [7] 39% | [6]; at 50.0 µM -14.7%

CC(=O)N1C(C(=O)NNc2ccccc2)CSC1c1ccccc1 (stereo not given)
inactive: [1]; at 50.0 µM 38.1% | [2]; [7] 40% | [2]; at 50.0 µM 64.6% | [3]; at 50.0 µM 44.6% | [4]; [7] 42% | [4]; at 50.0 µM 65% | [5]; [7] 57% | [5]; at 50.0 µM 35.2% | [6]; at 50.0 µM 56.1%
active: [1]; [7] 71% | [1]; [8] 90% | [2]; [8] 84% | [3]; [7] 75% | [3]; [8] 89% | [4]; [8] 82% | [5]; [8] 93% | [6]; [7] 83% | [6]; [8] 96%

Cc1cc(C)c(C(=O)C(Br)C(Br)c2ccccc2)c(C)c1 (stereo not given)
active: [1]; [8] 94% | [1]; at 50.0 µM 95.6% | [2]; [8] 97% | [2]; at 50.0 µM 95.5% | [3]; [8] 95% | [3]; at 50.0 µM 95.8% | [4]; [8] 91% | [4]; at 50.0 µM 83.4% | [5]; [8] 93% | [5]; at 50.0 µM 94.5% | [6]; [8] 94% | [6]; at 50.0 µM 95.6%
inactive: [1]; [7] 54% | [2]; [7] 43% | [3]; [7] 63% | [4]; [7] 15% | [5]; [7] 47% | [6]; [7] 46%

CC(Nc1cc(Cl)cc(Cl)c1)c1ccncc1 (stereo not given)
active: [1]; [8] 98% | [2]; [8] 98% | [3]; [8] 91% | [4]; [8] 98% | [5]; [8] 99% | [6]; [8] 98%
inactive: [1]; [7] 1% | [1]; at 50.0 µM 37.2% | [2]; [7] -26% | [2]; at 50.0 µM 56.4% | [3]; [7] -31% | [3]; at 50.0 µM 43% | [4]; [7] 22% | [4]; at 50.0 µM 22% | [5]; [7] -59% | [5]; at 50.0 µM 43.5% | [6]; [7] -10% | [6]; at 50.0 µM 42.5%
